Our source for the outcome and AC50 values is PubChem BioAssay (EPA / NIEHS).

Results filed as inconclusive are left out. Activity calls are given as the source filed them. How the source made its calls, unless noted: active means hit-call score of the fitted dose curve at least 0.9, where 1 is the maximum; inactive means score below 0.9.

Experiment [1] addresses Myc proto-oncogene protein (Homo sapiens) (UniProt P01106). Put plainly: ATG_Myc_CIS: Attagene CIS-FACTORIAL HepG2 Assay for human Myelocytomatosis (Myc) Proto-Oncogene Transcription Factor (AID 2282990). The settings on record: HepG2, Attagene cis-reporter transcription factor activity; actives raise or lower the signal. In a few lines:
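HepG2 cells transiently transfected with multiple cis-promoter-driven reporter transcription units, so endogenous TF activity is read. After 24 h compound exposure, reporter mRNA was quantified by RT-PCR, 6-FAM labelling, HpaI digestion and capillary electrophoresis; bidirectional fit versus DMSO.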

Experiment [2] in a line: ATG_NF_kB_CIS: Attagene CIS-FACTORIAL HepG2 Assay for human Nuclear Factor Kappa B (NF-kB) (AID 2282991). As to conditions: HepG2 Attagene cis-factorial NF-kB reporter mRNA; actives raise or lower the signal. A digest of the protocol: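 Transient MRTU transfection of human HepG2 liver cells → 24 h chemical exposure → total RNA, oligo(dT) RT → PCR, 6-FAM primer extension, HpaI digest 2 h 37 C → CE fragment analysis. Bidirectional fitting, DMSO negative control.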

Experiment [3] in a line: ATG_NRF2_ARE_CIS: Attagene CIS-FACTORIAL HepG2 Assay for human Nuclear Factor Erythroid 2 Related Factor 2 (NFR2) response to Antioxidant Response Elements (ARE) (AID 2282992).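 On AC50: reporter mRNA level measured by RT-PCR and capillary electrophoresis fluorescence.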 The settings on record: HepG2 Attagene ARE/NRF2 reporter, transcription factor activity; actives raise or lower the signal. In a few lines: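 HepG2 cells transiently transfected with multiplexed cis-element reporter constructs, 24 h after chemical dosing; reporter mRNA quantified by RT-PCR, fluorescent primer extension, HpaI digestion and capillary electrophoresis. Bidirectional fit relative to DMSO.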

Experiment [4] in a line: ATG_Oct_MLP_CIS: Attagene CIS-FACTORIAL HepG2 Assay for human Octamer-Binding Transcription Factor (Oct) (AID 2282993). The settings on record: HepG2 Attagene cis-factorial Oct reporter, mRNA; actives raise or lower the signal. A digest of the protocol:
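Readout is reporter transcript level from RT-PCR with fluorescent primer extension and capillary electrophoresis, fitted in both directions against DMSO. Transfected HepG2 reporter units report endogenous factor activity after 24 h dosing.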

Experiment [5] concerns the target Cellular tumor antigen p53 (Homo sapiens) (UniProt P04637). Put plainly: ATG_p53_CIS: Attagene CIS-FACTORIAL HepG2 Assay for human p53 Transcription Factor (AID 2282994). The settings on record: HepG2 p53 cis-element reporter, Attagene mRNA; actives raise or lower the signal. In a few lines: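 HepG2 cells transiently transfected with cis-regulated multiple reporter transcription units, dosed 24 h. Reporter mRNA measured by RT-PCR, 6-FAM primer extension, HpaI digestion and capillary electrophoresis; bidirectional fit relative to DMSO.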

Experiment [6] is described as follows: BSK_3C_VCAM1: BioMAP Diversity Plus: 3C Assay for Vascular cell adhesion molecule 1 (VCAM1) Biomarker Activity (AID 2282999). As to conditions: BioMAP 3C HUVEC, VCAM1 ELISA, cytokine-stimulated; actives raise or lower the signal. In a few lines: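 Human umbilical vein endothelial cells were dosed with compound for 24 h, after which cell-surface VCAM-1 was quantified by ELISA. Bidirectional curve fitting used DMSO as negative control and activity baseline.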

Experiment [7] in a line: BSK_4H_Eotaxin3: BioMAP Diversity Plus: 4H Assay for Eotaxin 3 Biomarker Activity (AID 2283000).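 Further: CCL26 protein level quantified by ELISA in parallel with SRB cytotoxicity check.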 The settings on record: primary human endothelial cells (HUVEC); actives raise or lower the signal. In a few lines: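 Readout is Eotaxin-3 (CCL26) level by ELISA in primary human umbilical vein endothelial cells harvested 24 h after chemical exposure; activity fitted in both directions against DMSO control.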

Read-out in experiment [8]: Intercellular Adhesion Molecule 1 (ICAM1), ICAM1 (gene 3383)
Put plainly: BSK_3C_ICAM1: BioMAP Diversity Plus: 3C Assay for Intercellular Adhesion Molecule 1 (ICAM1) Biomarker Activity (AID 2283003). The settings on record: primary human endothelial cells (HUVEC); actives raise or lower the signal. In a few lines: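 Human vascular endothelial primary cells, 3C conditions, 24 h treatment. ICAM-1 by ELISA.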

In experiment [9] the target is Retinoic acid receptor alpha (Homo sapiens) (UniProt P10276). Put plainly: ATG_RARa_TRANS: Attagene TRANS-FACTORIAL HepG2 Assay for human Retinoic Acid Receptor alpha (RARa) (AID 2283005; active means hit-call score of the fitted dose curve at least 0.9, where 1 is the maximum). A digest of the protocol:
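HepG2 cells transiently transfected with multiple reporter units expressing chimeric RARα-GAL4 fusion, with GAL4-UAS-driven reporters. After 24 h compound exposure, reporter mRNA induction quantified by RT-PCR and capillary electrophoresis with fluorescent labeling; gain-of-signal fitted relative to DMSO control.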

Experiment [10] can be described thus: BSK_3C_Proliferation: Cell Proliferation Assessment in the BioMAP Diversity Plus: 3C Assay (AID 2283006).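 On AC50: potency may reflect either rise or fall in cell number versus DMSO.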 As to conditions: primary human endothelial cells (HUVEC). In a few lines: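 Proliferation of human vascular endothelial primary cells after 48 h dosing, quantified as SRB-stained protein at 560 nm relative to DMSO.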
For experiment [11], the target named is Peroxisome proliferator-activated receptor gamma (Homo sapiens) (UniProt P37231). Put plainly: ATG_PPARg_TRANS: Attagene TRANS-FACTORIAL HepG2 Assay for human Peroxisome Proliferator-activated Receptor-gamma (PPARg) (AID 2283007; active means hit-call score of the fitted dose curve at least 0.9, where 1 is the maximum). A digest of the protocol: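 Transient transfection of HepG2 with GAL4-UAS-driven reporter units; chemical dosing 24 h; total RNA → oligo(dT) RT → PCR with reporter primers → 6-FAM primer extension → HpaI digest 2 h 37 C → capillary electrophoresis. Positive direction vs DMSO.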
Peroxisome proliferator-activated receptor gamma (Homo sapiens), sequence (P37231 whole entry, looked up, the tested form may be a part): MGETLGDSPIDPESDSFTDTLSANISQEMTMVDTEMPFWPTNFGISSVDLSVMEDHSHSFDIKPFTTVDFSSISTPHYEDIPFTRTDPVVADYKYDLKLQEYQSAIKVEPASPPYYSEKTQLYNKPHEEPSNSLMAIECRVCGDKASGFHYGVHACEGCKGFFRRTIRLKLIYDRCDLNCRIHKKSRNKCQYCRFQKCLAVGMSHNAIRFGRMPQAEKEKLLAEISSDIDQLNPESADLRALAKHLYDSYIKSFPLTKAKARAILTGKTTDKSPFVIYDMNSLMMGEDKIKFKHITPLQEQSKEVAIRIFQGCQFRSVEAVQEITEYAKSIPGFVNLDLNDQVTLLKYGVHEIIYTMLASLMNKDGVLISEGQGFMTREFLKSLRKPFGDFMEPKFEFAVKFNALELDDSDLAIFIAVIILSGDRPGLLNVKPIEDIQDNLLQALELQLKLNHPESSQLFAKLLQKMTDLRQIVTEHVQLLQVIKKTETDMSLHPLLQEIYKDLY

Experiment [12] has as its target Nuclear receptor subfamily 1 group I member 2 (Homo sapiens) (UniProt O75469). Put plainly: ATG_PXR_TRANS: Attagene TRANS-FACTORIAL HepG2 Assay for human Pregnane X Receptor (PXR) (AID 2283008; active means hit-call score of the fitted dose curve at least 0.9, where 1 is the maximum). In a few lines:
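HepG2 cells transiently transfected with GAL4-UAS reporter units and PXR-Gal4 chimera, exposed 24 h. Reporter mRNA quantified by RT-PCR, fluorescent labelling, HpaI digestion and capillary electrophoresis; gain of signal vs DMSO.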

Experiment [13] has as its target human Retinoic Acid Receptor gamma (RARg), RARG (gene 5916) (UniProt P13631). Put plainly: ATG_RARg_TRANS: Attagene TRANS-FACTORIAL HepG2 Assay for human Retinoic Acid Receptor gamma (RARg) (AID 2283009; active means hit-call score of the fitted dose curve at least 0.9, where 1 is the maximum). In a few lines:
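HepG2, RARg-GAL4 TRANS system, 24 h exposure; reporter mRNA by RT-PCR + CE fluorescence; increase over DMSO.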

Experiment [14] concerns the target human RAR-related Orphan Receptor beta (RORb), RORB (gene 6096) (UniProt Q92753). Put plainly: ATG_RORb_TRANS: Attagene TRANS-FACTORIAL HepG2 Assay for human RAR-related Orphan Receptor beta (RORb) (AID 2283010; active means hit-call score of the fitted dose curve at least 0.9, where 1 is the maximum). In a few lines:
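In this TRANS-format test, human HepG2 cells express chimeric NR-Gal4 fusion proteins driving GAL4-UAS reporters. After 24 h dosing, reporter transcripts are measured by fluorescent RT-PCR/capillary electrophoresis, with DMSO as negative control.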

The target of experiment [15] is human Peroxisome Proliferator-activated Receptor alpha (PPARa), PPARA (gene 5465) (UniProt Q07869). Put plainly: ATG_PPARa_TRANS: Attagene TRANS-FACTORIAL HepG2 Assay for human Peroxisome Proliferator-activated Receptor alpha (PPARa) (AID 2283001; active means hit-call score of the fitted dose curve at least 0.9, where 1 is the maximum). In a few lines:
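HepG2 cells transiently transfected with multiplexed GAL4-UAS reporter units and chimeric NR-Gal4 constructs were dosed for 24 h. Reporter mRNA was measured by RT-PCR with fluorescent labelling and capillary electrophoresis; gain of signal fitted against DMSO.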

Experiment [16] can be described thus: BSK_3C_TissueFactor: BioMAP Diversity Plus: 3C Assay for Tissue Factor Biomarker Activity (AID 2282997). As to conditions: BioMAP 3C HUVEC, tissue factor biomarker readout; actives raise or lower the signal. In a few lines:
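Human vascular primary cells (umbilical vein endothelium) received test chemical; Tissue Factor was determined by ELISA at 24 h, and both gain and loss of signal versus DMSO were fitted.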

Experiment [17] in a line: BSK_3C_uPAR: BioMAP Diversity Plus: 3C Assay for Urokinase-type plasminogen activator receptor (uPAR) Biomarker Activity (AID 2282998). The settings on record: BioMAP 3C HUVEC, uPAR biomarker ELISA; actives raise or lower the signal. In a few lines:
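Cell-surface uPAR on HUVEC (3C system) read by ELISA at 24 h post-treatment, with DMSO as baseline and fitting in both directions. Parallel cultures stained with SRB to flag overt cytotoxicity.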

Experiment [18] addresses human Peroxisome Proliferator-activated Receptor delta (PPARd), PPARD (gene 5467) (UniProt Q03181). Put plainly: ATG_PPARd_TRANS: Attagene TRANS-FACTORIAL HepG2 Assay for human Peroxisome Proliferator-activated Receptor delta (PPARd) (AID 2283002; active means hit-call score of the fitted dose curve at least 0.9, where 1 is the maximum). A digest of the protocol: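 HepG2 cells transiently transfected with multiplexed GAL4-UAS reporter units and exogenous chimeric NR-Gal4 proteins; 24 h compound exposure. Reporter mRNA measured by RT-PCR, 6-FAM labelling, HpaI digestion and capillary electrophoresis; gain of signal versus DMSO.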

In experiment [19] the target is human Retinoic Acid Receptor beta (RARb), RARB (gene 5915) (UniProt P10826). Put plainly: ATG_RARb_TRANS: Attagene TRANS-FACTORIAL HepG2 Assay for human Retinoic Acid Receptor beta (AID 2283004; active means hit-call score of the fitted dose curve at least 0.9, where 1 is the maximum). In a few lines:
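Readout is reporter mRNA induction: RNA reverse-transcribed, PCR-amplified, FAM-labelled, HpaI-cut and resolved by capillary electrophoresis. Transiently transfected HepG2 cells carrying exogenous NR–Gal4 chimeras were dosed for 24 h; activity fitted upward relative to DMSO.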

In experiment [20] the target is human RAR-related Orphan Receptor gamma (RORg), RORC (gene 6097) (UniProt P51449). Put plainly: ATG_RORg_TRANS: Attagene TRANS-FACTORIAL HepG2 Assay for human RAR-related Orphan Receptor gamma (RORg) (AID 2283011; active means hit-call score of the fitted dose curve at least 0.9, where 1 is the maximum). A digest of the protocol: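 Transient MRTU transfection of HepG2 (TRANS format, exogenous NR-Gal4 chimera). 24 h dosing. Total RNA → oligo(dT) RT → PCR → 6-FAM labelling → HpaI cut → CE. Gain vs DMSO.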
human RAR-related Orphan Receptor gamma (RORg), RORC (gene 6097), sequence (P51449 whole entry, looked up, the tested form may be a part): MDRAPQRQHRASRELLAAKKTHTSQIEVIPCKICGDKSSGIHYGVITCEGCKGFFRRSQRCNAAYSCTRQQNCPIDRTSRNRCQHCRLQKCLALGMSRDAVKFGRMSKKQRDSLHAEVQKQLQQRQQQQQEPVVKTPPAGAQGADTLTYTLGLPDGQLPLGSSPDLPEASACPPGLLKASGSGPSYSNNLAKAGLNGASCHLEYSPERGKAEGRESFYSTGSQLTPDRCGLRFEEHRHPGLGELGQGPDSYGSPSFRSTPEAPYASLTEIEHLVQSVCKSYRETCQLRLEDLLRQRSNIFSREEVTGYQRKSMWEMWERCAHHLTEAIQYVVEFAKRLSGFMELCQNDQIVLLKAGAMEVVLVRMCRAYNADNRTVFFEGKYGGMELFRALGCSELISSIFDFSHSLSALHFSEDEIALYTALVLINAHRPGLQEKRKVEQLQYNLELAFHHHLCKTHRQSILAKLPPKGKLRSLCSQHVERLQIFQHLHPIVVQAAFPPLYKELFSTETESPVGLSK

Cellular tumor antigen p53 (Homo sapiens), sequence (P04637 whole entry, looked up): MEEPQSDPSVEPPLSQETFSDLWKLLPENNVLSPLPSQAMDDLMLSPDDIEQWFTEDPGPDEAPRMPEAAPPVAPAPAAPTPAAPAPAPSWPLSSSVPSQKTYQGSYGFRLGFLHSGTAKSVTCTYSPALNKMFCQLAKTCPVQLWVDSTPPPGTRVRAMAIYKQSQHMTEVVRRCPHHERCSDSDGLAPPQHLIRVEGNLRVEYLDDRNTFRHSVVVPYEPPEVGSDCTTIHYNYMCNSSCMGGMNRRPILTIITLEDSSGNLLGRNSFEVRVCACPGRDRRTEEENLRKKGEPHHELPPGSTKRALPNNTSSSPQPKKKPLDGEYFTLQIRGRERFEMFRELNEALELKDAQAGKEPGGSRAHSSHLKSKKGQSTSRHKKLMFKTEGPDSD
human RAR-related Orphan Receptor beta (RORb), RORB (gene 6096), sequence (Q92753 whole entry, looked up, the tested form may be a part): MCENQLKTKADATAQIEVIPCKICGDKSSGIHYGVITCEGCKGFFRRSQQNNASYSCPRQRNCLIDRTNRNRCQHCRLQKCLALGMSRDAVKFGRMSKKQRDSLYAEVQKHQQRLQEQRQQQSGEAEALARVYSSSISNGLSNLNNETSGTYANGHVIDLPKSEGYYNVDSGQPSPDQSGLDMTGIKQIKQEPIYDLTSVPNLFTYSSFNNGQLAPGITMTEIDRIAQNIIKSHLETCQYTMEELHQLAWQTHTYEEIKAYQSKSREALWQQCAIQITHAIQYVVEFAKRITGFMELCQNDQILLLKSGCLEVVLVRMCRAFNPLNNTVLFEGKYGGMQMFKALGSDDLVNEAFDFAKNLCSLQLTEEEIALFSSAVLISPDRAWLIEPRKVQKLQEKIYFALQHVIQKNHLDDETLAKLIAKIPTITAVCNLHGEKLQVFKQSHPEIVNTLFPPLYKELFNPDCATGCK
Retinoic acid receptor alpha (Homo sapiens), sequence (P10276 whole entry, looked up, the tested form may be a part): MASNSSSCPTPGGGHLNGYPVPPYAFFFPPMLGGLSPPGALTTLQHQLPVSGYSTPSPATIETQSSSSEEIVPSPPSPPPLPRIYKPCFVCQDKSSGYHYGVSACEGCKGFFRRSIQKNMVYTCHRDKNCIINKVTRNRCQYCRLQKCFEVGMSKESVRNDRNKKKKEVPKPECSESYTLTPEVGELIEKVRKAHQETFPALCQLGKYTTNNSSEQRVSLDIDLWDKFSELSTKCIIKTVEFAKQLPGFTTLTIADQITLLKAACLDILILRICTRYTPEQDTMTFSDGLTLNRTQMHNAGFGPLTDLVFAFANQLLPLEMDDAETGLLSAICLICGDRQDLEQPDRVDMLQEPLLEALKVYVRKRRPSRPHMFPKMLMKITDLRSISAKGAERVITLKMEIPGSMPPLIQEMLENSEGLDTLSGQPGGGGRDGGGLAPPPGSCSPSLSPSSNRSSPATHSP
Myc proto-oncogene protein (Homo sapiens), sequence (P01106 whole entry, looked up): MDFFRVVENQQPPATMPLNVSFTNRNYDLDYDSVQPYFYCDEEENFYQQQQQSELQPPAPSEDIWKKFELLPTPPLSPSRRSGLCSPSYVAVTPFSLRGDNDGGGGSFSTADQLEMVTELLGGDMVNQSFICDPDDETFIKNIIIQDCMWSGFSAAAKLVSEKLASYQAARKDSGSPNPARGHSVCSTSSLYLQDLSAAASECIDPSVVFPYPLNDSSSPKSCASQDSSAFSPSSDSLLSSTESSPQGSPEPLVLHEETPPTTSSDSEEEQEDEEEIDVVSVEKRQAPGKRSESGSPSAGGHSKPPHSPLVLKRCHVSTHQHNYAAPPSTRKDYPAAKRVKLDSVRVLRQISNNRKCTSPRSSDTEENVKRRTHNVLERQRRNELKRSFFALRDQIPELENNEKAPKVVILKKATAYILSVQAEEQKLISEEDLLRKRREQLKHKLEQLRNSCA
human Peroxisome Proliferator-activated Receptor alpha (PPARa), PPARA (gene 5465), sequence (Q07869 whole entry, looked up, the tested form may be a part): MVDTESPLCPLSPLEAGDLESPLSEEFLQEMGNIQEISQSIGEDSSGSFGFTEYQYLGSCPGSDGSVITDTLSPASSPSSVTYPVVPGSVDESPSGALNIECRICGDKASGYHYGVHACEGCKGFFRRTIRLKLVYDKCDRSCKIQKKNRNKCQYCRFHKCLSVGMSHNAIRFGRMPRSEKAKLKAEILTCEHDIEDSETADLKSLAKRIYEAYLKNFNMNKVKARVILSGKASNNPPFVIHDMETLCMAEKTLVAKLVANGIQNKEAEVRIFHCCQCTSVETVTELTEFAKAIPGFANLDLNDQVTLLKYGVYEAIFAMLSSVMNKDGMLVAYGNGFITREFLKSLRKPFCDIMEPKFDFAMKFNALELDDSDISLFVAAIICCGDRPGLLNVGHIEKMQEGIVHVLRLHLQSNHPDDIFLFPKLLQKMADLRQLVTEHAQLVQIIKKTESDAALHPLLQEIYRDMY
Nuclear receptor subfamily 1 group I member 2 (Homo sapiens), sequence (O75469 whole entry, looked up, the tested form may be a part): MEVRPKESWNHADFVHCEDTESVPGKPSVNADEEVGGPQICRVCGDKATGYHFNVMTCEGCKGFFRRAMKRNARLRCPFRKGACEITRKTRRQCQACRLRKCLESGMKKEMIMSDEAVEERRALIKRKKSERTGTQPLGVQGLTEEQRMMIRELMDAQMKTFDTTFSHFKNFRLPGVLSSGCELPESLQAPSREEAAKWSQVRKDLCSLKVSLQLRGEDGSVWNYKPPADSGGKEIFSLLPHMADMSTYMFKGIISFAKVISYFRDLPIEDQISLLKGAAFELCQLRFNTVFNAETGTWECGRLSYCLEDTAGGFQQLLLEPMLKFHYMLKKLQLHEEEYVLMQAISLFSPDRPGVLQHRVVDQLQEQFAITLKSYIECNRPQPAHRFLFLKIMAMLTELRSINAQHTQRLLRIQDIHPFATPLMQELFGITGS
human Retinoic Acid Receptor beta (RARb), RARB (gene 5915), sequence (P10826 whole entry, looked up, the tested form may be a part): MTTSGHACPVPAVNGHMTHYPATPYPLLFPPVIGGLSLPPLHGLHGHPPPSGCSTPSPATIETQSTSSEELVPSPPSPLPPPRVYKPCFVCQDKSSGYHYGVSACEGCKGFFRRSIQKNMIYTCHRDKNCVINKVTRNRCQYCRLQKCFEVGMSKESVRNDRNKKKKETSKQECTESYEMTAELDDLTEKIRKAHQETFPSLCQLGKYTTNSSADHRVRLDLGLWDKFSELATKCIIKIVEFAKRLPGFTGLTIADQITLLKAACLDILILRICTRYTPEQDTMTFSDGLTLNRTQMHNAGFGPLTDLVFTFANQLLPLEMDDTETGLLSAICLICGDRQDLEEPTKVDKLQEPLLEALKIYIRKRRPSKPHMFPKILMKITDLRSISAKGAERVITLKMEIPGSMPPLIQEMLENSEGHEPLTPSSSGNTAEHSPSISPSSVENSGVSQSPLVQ
human Retinoic Acid Receptor gamma (RARg), RARG (gene 5916), sequence (P13631 whole entry, looked up, the tested form may be a part): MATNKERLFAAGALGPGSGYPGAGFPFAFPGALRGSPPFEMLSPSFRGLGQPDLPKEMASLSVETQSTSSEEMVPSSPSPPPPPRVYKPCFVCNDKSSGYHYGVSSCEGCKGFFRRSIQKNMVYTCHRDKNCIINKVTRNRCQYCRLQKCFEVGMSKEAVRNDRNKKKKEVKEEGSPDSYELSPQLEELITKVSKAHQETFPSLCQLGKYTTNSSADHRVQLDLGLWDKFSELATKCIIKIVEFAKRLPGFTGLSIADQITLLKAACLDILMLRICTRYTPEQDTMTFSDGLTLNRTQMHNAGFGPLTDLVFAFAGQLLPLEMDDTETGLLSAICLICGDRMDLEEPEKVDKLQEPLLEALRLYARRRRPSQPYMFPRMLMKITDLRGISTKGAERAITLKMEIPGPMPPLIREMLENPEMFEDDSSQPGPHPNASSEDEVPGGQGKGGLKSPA

Turning to `CCOC(=O)[C@H](C)Oc1ccc(Oc2nc3ccc(Cl)cc3o2)cc1`, the result in experiment [1], in experiment [2], in [4], in [5], in experiment [6] and in [7] was inactive. The result in experiment [8], in experiment [9], in [10], in experiment [11], in experiment [12] and in [13] was inactive. Besides, in experiment [14], the call was inactive. Also, in [3], the AC50 is 50 µM (active).

For the molecule `COC(=O)c1ccc(I)cc1S(=O)(=O)NC(=O)Nc1nc(C)nc(OC)n1`, the molecule was classed as inactive in experiment [1], in experiment [3], in experiment [4], in experiment [5], in experiment [6] and in experiment [7]. Further, the molecule was classed as inactive in experiment [15], in experiment [8], in experiment [10] and in experiment [11].

Consider `Cc1nn(C)c(Oc2ccccc2)c1C=NOCc1ccc(C(=O)OC(C)(C)C)cc1`, for which the result in experiment [1], in experiment [5], in experiment [16], in experiment [7], in [15] and in experiment [18] was inactive. In addition, the outcome in experiment [8], in [19], in experiment [9], in experiment [12], in experiment [13] and in [14] was inactive. Further, in experiment [20], the outcome was inactive. The AC50 in experiment [3] was 0.0249 µM (active); in experiment [4], 0.0401 µM (active); in [17] it was 7.77 µM (active); in experiment [6], 32.5 µM (active); in [10], 7.65 µM (active); in [11], 1.88 µM (active).

Take `CCCCCOC(=O)COc1cc(N2C(=O)C3=C(CCCC3)C2=O)c(F)cc1Cl`: the outcome in experiment [1], in experiment [4], in experiment [17], in experiment [7], in experiment [15] and in experiment [8] was inactive. For the same molecule, the call in [19], in experiment [9], in experiment [11], in [12], in [14] and in [20] was inactive. Moreover, the AC50 in experiment [3] is 20.7 µM (active); in experiment [6] it was 26.5 µM (active); in [10], 14.3 µM (active).
